Many of the other results were omitted from the sample, so hits are more common in it than they were.
TTR transcr act: TTR transcription activators in neuroblastoma reporter cells, primary screen, cell-based, luminescence, SH-SY5Y, TTR promoter Gaussia luciferase. 100% = recombinant luciferase protein wells. activation, % at 16.7 µM. hit rate 1.3% among 92,000. AID 1117267, 2014;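 active = activation above the mean of all tested compounds plus 3 SD, cut at about 9.5% in these data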;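 also: cells exposed to compounds for one day before reading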
HuH7 TTR inh: TTR promoter reporter inhibitors in hepatoma cells, counter-screen for TTR transcription activator project, cell-based, luminescence, HuH7 hepatoma. HuH7 TTR promoter-Gaussia luciferase reporter. inhibition, % at 16.7 µM. shares compounds with TTR transcr act. AID 1117279, 2014. hit rate 4% among 1,100;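 active = average inhibition above the solvent-only control wells' mean plus 3 SD, cut at about 15% in these data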;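 also: inhibitors lower well luminescence so higher value means more inhibition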
TTR up confirm: TTR transcription activators, retest, confirmation, cell-based, luminescence, SH-SY5Y, triplicate; activation, % at 16.7 µM; SHSY5Y TTR promoter Gaussia luciferase; 100% = purified Lucia enzyme wells, no cells; 1,100 tested, under 10 active; shares compounds with TTR transcr act;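 active = mean activation above a set limit taken from the earlier primary screen, cut at about 11% in these data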
Hits are given with their value; - = inactive.

SMILES | TTR transcr act | others
CCc1ccccc1N1C(=O)CC(=O)NC1=O | 9.8 | HuH7 TTR inh=-;TTR up confirm=-
C=CC1C[N+]2(C)CCC1CC2C(O)c1ccnc2ccccc12 (stereo not drawn) | -
C[C@H]1[C@@H](c2ccccc2)O[C@@H](c2ccccc2Br)N1C | 11 | HuH7 TTR inh=-;TTR up confirm=-
COc1cc2c(c3oc4cccc(O)c4c(=O)c13)[C@@H]1C=CO[C@@H]1O2 | -
N=Cc1c(O)n(-c2ccc(C34CC5CC(CC(C5)C3)C4)cc2)c(=O)[nH]c1=O | -
CC1CCCN(C(=O)CN2C3CCC2CC(O)(c2ccc(F)cc2)C3)C1 (stereo not drawn) | -
CCC(=NCCCn1ccnc1)c1c(O)n(-c2ccc(OC)cc2)c(=O)[nH]c1=O | 17 | HuH7 TTR inh=-;TTR up confirm=-
CCN(C(=O)COC(=O)C(O)(c1ccccc1)c1ccccc1)c1c(N)n(Cc2ccccc2)c(=O)[nH]c1=O | -
Nc1ncn[nH]1 | -
c1cnc(OCCN2CC2)cn1 | -
Cc1cccc(-n2c(O)c(/C=C/C=Nc3ccccc3)c(=O)[nH]c2=O)c1 | -
O=C(/C=C/c1ccc2c(c1)OCO2)c1c(O)n(CCC2=CCCCC2)c(=O)[nH]c1=O | -
OCCN1C2CCC1CC(O)(c1ccc(F)cc1)C2 (stereo not drawn) | -
CN1CC[C@]23c4c5ccc(OC6OC(C(=O)O)[C@@H](O)C(O)[C@H]6O)c4OC2C(O)C=CC3[C@H]1C5 (stereo partly drawn) | -
CCCC(=O)NC1=C(N2CC2)C(=O)C(NC(=O)CCC)=C(N2CC2)C1=O | 11 | HuH7 TTR inh=53;TTR up confirm=-
O=C(Nc1ccc(Cl)c(Cl)c1)c1ccco1 | -
O=C1CN=C(c2ccc(Br)cc2)c2c(sc3c2CCCC3)N1CCN1CCCCC1 | -
COCCNC(=O)c1ccc(N2CC3CC(C2)c2cccc(=O)n2C3)c([N+](=O)[O-])c1 (stereo not drawn) | -
COC(=O)C1=C(c2ccc(OC(F)(F)F)cc2)C[C@@H]2CC[C@H]1N2C(=O)N1CCC(O)CC1 | -
COC(=O)C1=C(c2ccc(OC(F)(F)F)cc2)C[C@@H]2CC[C@H]1N2C(=O)NCCO | -
CN1CC[C@]23c4c5ccc(O)c4OC2C(O)C=CC3[C@H]1C5 (stereo partly drawn) | -
CCOC(=O)CNC(=O)N1Cc2cc(N3CCOCC3)ccc2-n2nncc2C1 | -
O=C(c1cc(S(=O)(=O)N2CCC3(CC2)OCCO3)ccc1F)N1CCC2(CC1)OCCO2 | -
C=C(C=O)CC1CC(O)[C@]2(C)OC3CC4OC5C[C@]6(C)O[C@]7(C)CCC8OC9C[C@]%10(C)OC%11C(C)=CC(=O)OC%11CC%10OC9C[C@@H](C)C8OC7CC6O[C@]5(C)C/C=C\C4OC3CC2O1 (stereo partly drawn) | -
COC(=O)C1=C(c2ccc(F)cc2OCc2ccccc2)C[C@@H]2CC[C@H]1N2C(=O)NCC1CC1 | -
SMILES | TTR transcr act | others
COC(=O)C1=C(c2ccc3ccccc3c2)C[C@@H]2CC[C@H]1N2C | -
CC/C(=N\Nc1ccccc1)c1c(O)n(-c2ccc(OC)cc2)c(=O)[nH]c1=O | -
COc1ccc2c3c1OC1[C@H](O)CCC4[C@@H](C2)N(C)CC[C@]314 (stereo partly drawn) | -
O=C1NC(=S)NC(=O)C1=Cc1ccc(Br)s1 | -
O=C(NC12CC3CC(CC(C3)C1)C2)OC1CN2CCC1CC2 (stereo not drawn) | 13 | HuH7 TTR inh=-;TTR up confirm=-
Cc1nc(SCc2c(Cl)cccc2Cl)nc(OC(=O)N(C)C)c1C | -
Cc1cccn2c(NCC3CCCO3)c(C(C)C)nc12 (stereo not drawn) | 27 | HuH7 TTR inh=-;TTR up confirm=-
CC(C(=O)c1c[nH]c2ccccc12)N1CCOCC1 (stereo not drawn) | -
CC(=NCCCn1ccnc1)c1c(O)n(C)c(=O)n(C)c1=O | -
CCC(=O)OC(Cc1ccccc1)(c1ccccc1)[C@H](C)CN(C)C (stereo partly drawn) | -
CN1C2CCC1CC(=NO)C2 | 27 | HuH7 TTR inh=-;TTR up confirm=-
COC(=O)C1=C(c2ccc(OC(F)(F)F)cc2)C[C@@H]2CC[C@H]1N2C(=O)NCC1CC1 | -
COC(=O)C1=C(c2ccc(F)cc2OCc2ccccc2)C[C@@H]2CC[C@H]1N2C(=O)NCc1ccccc1 | -
CC1CCN(c2cc(Br)c([N+](=O)[O-])cc2F)CC1 | -
C=CCOC(=O)C1=C(C)OC(N)=C(C#N)C12C(=O)N(CN1CCOCC1)c1ccccc12 (stereo not drawn) | 11 | HuH7 TTR inh=-;TTR up confirm=-
O=C(O)C1C2c3ccccc3C(=O)C1(C(=O)O)c1ccccc12 (stereo not drawn) | -
Cc1ccc(-n2c(O)c(/C=N/NC(=O)c3ccncc3)c(=O)[nH]c2=O)cc1 | -
CCN1C[C@]2(COC(=O)c3ccccc3N)CC[C@H](OC)C34[C@@H]5C[C@H]6[C@H](OC)[C@@H]5[C@](O)(C[C@@H]6OC)[C@@](O)([C@H]13)[C@@H](OC)[C@@H]42 | -
CCCCn1c(O)c(C(=O)/C=C/c2ccc3c(c2)OCO3)c(=O)[nH]c1=O | 21 | HuH7 TTR inh=15;TTR up confirm=-
CCn1c(C)cc(/C=C2\C(=O)NC(=O)N(c3ccccc3C)C2=O)c1C | -

Source: PubChem BioAssay
